Screening results deposited in PubChem by National Center for Advancing Translational Sciences (NCATS).
Pin1 inhibitor – human Pin1 inhibition. Q13526. Pin1 FP peptide displacement, HiFluor488, 10 min. Potency, µM (top dose mostly 115 µM), without a hit: top-dose activity, negative = inhibition, hits mostly inhibitors. 390,000 tested, 0.009% active; active means well fitted inhibition curve with a large enough effect in the polarisation, with a control signal flat, not every such curve was filed as active; inconclusive means small, poorly fitted or top-dose-only effect, or effect the other way, or a change in a side signal; inactive means no such curve, though single readings can be large or run the other way; the % refers to the polarisation; further: on the % scale 0 is the no-effect control and ±100 the full control effect
Target sequence (Q13526 whole entry, looked up): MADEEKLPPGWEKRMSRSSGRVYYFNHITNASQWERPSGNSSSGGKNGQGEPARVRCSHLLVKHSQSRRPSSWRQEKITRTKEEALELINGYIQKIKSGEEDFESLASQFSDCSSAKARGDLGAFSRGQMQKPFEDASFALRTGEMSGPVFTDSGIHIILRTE
Nrf2 activator – activators of Nrf2 (ARE) signaling | AREc32 ARE-luciferase reporter (MCF7-derived line), luminescence, 24 h | Potency, µM (titrated, usually from 46.1 µM), without a hit: at the highest dose activation, hits mostly activators | 410,000 tested, 0.31% active; further: % of control where 0% means no effect; nearly all actives have a fitted effect of over 65% in size
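ARE-driven firefly luciferase activity in AREc32 cells measured after a 24 hr compound exposure at 37 deg C, using Steady-Glo reagent and a 30 min room-temperature hold.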
A549 viability – counter-screen for Nrf2 inhibitors: cytotoxicity in A549 cells. Potency, µM (doses to about 46 µM), for inactives: at the highest dose activity change, negative = cytotoxicity, hits mostly inhibitors. 390,000 tested, 0.16% active. A549 ARE-Fluc cells, CellTiter-Fluor viability, 18-24 h; further: on the % scale 0 is the no-effect control and ±100 the full control effect
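A549 ARE_Fluc cells in 5% FBS OPTI-MEM were exposed to compounds in concentration-response for 18-24 h at 37 deg C. Viability was read by CellTiter-Fluor fluorescence (Ex 405/Em 525) after 30 min, before the luciferase read.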
Nrf2 block – blocks Nrf2 signaling. A549 ARE-Fluc reporter, luciferase luminescence, 18-24 h. Potency, µM (top dose mostly 46 µM), for inactives: top-dose activity change, negative = inhibition, hits mostly inhibitors. 360,000 tested, 2.1% active; further: on the % scale 0 is the no-effect control and ±100 the full control effect; nearly all actives have a fitted effect of over 60% in size
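Nrf2 activity is the BugLite luminescence, read 15 min after reagent at room temperature, following CellTiter-Fluor cytotoxicity readout (30 min, 37C). Compound titrations were applied for 18-24 h to 5000 A549 ARE_Fluc cells/well in 5% FBS OPTI-MEM.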
An asterisk follows results filed as active; ? = inconclusive; . = no result given; [ ] = another dose, or the depositor's remark. Rows were chosen to be rich in hits. Some 2.2% of all compounds tested hit in one or more screens of this group. Unless noted, the call rests on the fitted dose curve; in most records, active means well fitted curve in the direction sought with a large enough effect; inconclusive means small, poorly fitted or top-dose-only effect, or another doubt; inactive means no such curve, though single readings can be large; an effect the other way counts as inactive or inconclusive. Potency means the concentration at half of the fitted maximal effect.

SMILES	Pin1 inhibitor	Nrf2 activator	A549 viability	Nrf2 block
Cc1ccc2c(c1)nnn2C1CCN(S(=O)(=O)c2ccc(C(=O)N3C(C)CCCC3C)cc2)CC1 (stereo not drawn)	13%	6%	?	10µM*
O=C(Nc1ccccc1C(=O)N/N=C/c1ccco1)c1ccc(Cl)cc1	0%	?	19%	2%
Cn1c(=O)oc2cc(S(=O)(=O)N3CCC(C(=O)N4CCN(c5ccc(Cl)cc5)CC4)CC3)ccc21	?	0%	3%	18µM*
Cc1ccccc1OCC(=O)Nc1ccc2nc(SCC(=O)N3CCCC3)sc2c1	95%	6%	-22%	18µM*
O=C(NCc1ccc(F)cc1)C(c1ccccc1)c1ccccc1	-3%	-1%	9%	0%
Cc1ccc(OCCCn2c(CO)nc3ccccc32)cc1	0%	6%	5%	.
CN=c1sc(C(=O)Nc2ccccc2)c(C)n1C	-4%	4%	-2%	?
CCOc1ccc(S(=O)(=O)Nc2nc3ccccc3nc2Cl)cc1	2%	2%	0%	?
CC(=O)c1sc(NC(=O)CCS(=O)(=O)c2ccc(C)cc2)nc1C	6%	22µM*	?	-25%
COc1ccc(/C=C/c2ccccc2)cc1C1C2C=CCC(C)C2C(=O)N1Cc1ccccc1 (stereo not drawn)	10%	.	12%	?
CN(c1ccccc1)S(=O)(=O)c1cccc(NC(=O)c2nn(C)c(=O)c3ccccc23)c1	26%	2%	-2%	23µM*
COc1ccc(C(=O)Nc2ccc(Cc3ccncc3)cc2)cc1Br	17%	4%	?	18µM*
Cc1ccc(/C=C2\SC(=S)N(CCCC(=O)Nc3cccnc3)C2=O)cc1	-13%	-2%	?	12µM*
Cc1ccc(C)c(OCC(=O)Nc2ccncc2)c1	0%	2%	3%	5.2µM*
COc1ccc(CC(=O)Nc2cccc(-c3ccc4nncn4n3)c2)cc1OC	-7%	4%	?	21µM*
C#CCSc1nc(-c2ccccc2)cc(-c2ccccc2)c1C#N	20%	5%	12%	-9%
C=CCn1c(C)cc(C(=O)CN2C(=O)c3ccccc3S2(=O)=O)c1C	4%	-3%	5%	0.65µM*
COc1ccccc1-n1ncc2c(=O)[nH]c(SCC(=O)Nc3ccc(Cl)cc3)nc21	-2%	3%	-5%	.
O=C(Nc1ccccc1O)c1cccc(NC(=O)c2ccco2)c1	.	7.9µM*	0%	9%
N#Cc1c(N)nc(N)nc1Nc1ccc(Br)cc1	-3%	13µM*	-6%	?
C=C1CCN(C(C)C(=O)OCc2ccc(C)cc2)S(=O)(=O)c2ccccc21 (stereo not drawn)	6%	.	0%	11%
COc1ccc(OCCN2CCN(C(=O)c3ccc(OC)cc3)CC2)cc1	-3%	0%	-13%	10µM*
COc1ccc(/C=C\c2onc(C)c2S(=O)(=O)N2CCC(C(=O)Nc3ccccc3OC)CC2)cc1	8%	5%	4%	-21%
COc1cc(OC)cc(-c2c(-c3cccs3)c3cc(-c4ccc(OC)c(OC)c4)ccc3n2C)c1	57%	1%	4%	-11%
CC1=C(C(=O)Nc2ccc(Cl)cc2)C(c2ccccc2C)n2ncc(C(=O)Nc3ccc(C)cc3)c2N1 (stereo not drawn)	12%	6%	-4%	-29%
SMILES	Pin1 inhibitor	Nrf2 activator	A549 viability	Nrf2 block
COc1ccc(-c2nc(-c3ccc4c(c3)OCO4)[nH]c2-c2ccc(OC)cc2)cc1	4%	1%	?	26µM*
COc1ccc(C2c3c(ncn(Cc4ccccc4)c3=N)Oc3ccc4ccccc4c32)cc1OC (stereo not drawn)	66%	.	-10%	3%
C[C@@H]1C[C@H]2[C@@H]3CCC4=CC(=O)C=C[C@]4(C)[C@@]3(F)[C@@H](O)C[C@]2(C)[C@@]1(O)C(=O)COP(=O)(O)O	.	-1%	-2%	0.023µM*
Cn1c(CN2CCCCC2)nc2cc(NC(=O)c3ccccc3)ccc21	3%	0%	-5%	8%
O=S(=O)(c1ccc(Cl)s1)N1CCN(C/C=C/c2ccccc2)CC1	-14%	3%	-4%	10µM*
CCc1ccc(NCc2cc3ccc(OC)cc3n(CC(=O)Nc3cccc(Cl)c3C)c2=O)cc1	-8%	-1%	-4%	21%
C/C(=N\NC(=O)c1c(Cl)c(C)nn1C)c1cccc(NC(=O)c2cccc(F)c2)c1	4%	4%	0%	9.2µM*
COc1cc(OC)cc(-c2c(-c3cccs3)c3cc(-c4cnc(N)nc4)ccc3n2C)c1	6%	-1%	-7%	21µM*
COc1ccc(NC(=O)C(OC(=O)CNC(=O)c2ccccc2)c2ccccc2)cc1Cl (stereo not drawn)	2%	.	-4%	-3%
CC#C[C@]1(O)CC[C@H]2[C@@H]3CCC4=CC(=O)CCC4=C3[C@@H](c3ccc(N(C)C)cc3)C[C@@]21C	6%	0%	-19%	23µM*
Cc1ccc(S(=O)(=O)Nc2ncnc3sc(C)c(C)c23)cc1	0%	0%	1%	?
O=C(CSCc1cccc(Cl)c1)N/N=C/c1ccc(OCC(=O)N2CCCCC2)cc1	-11%	3%	-2%	18µM*
CCc1ccccc1NC(=O)Nc1ccc2snnc2c1	4%	0%	-1%	-26%
Cc1ccc(C)c(N2CCN(C(=O)CCCN3C(=S)NC(C)(C)CC3C)CC2)c1 (stereo not drawn)	-1%	-1%	-5%	16µM*
O=C(COC(=O)c1c2c(nc3ccccc13)/C(=C/c1cccc([N+](=O)[O-])c1)CCC2)NC1CCS(=O)(=O)C1 (stereo not drawn)	2%	1%[9.22 µM]	-4%	23µM*
CCN1c2ccccc2-c2nc(SCC(=O)Nc3cc(F)ccc3F)ncc2S1(=O)=O	14%	4%	4%	?
COc1cc(NC(=O)COc2cccc3c2OC(C)(C)C3)cc(OC)c1OC	-7%	0%	-13%	10µM*
CN1CCc2ccc3c4c2[C@]1(C)Cc1cccc(c1-4)OCO3	?	.	-13%	-1%
CCC(=O)NC(c1ccc(OC)cc1)c1cc(Cl)c2cccnc2c1O (stereo not drawn)	3%	-1%	-10%	26µM*
CCCOC(=O)CSc1nnc2ccc3ccccc3n12	1%	3%	0%	19%
O=C(c1ccc(CSc2nc3ccncc3n2Cc2cccc(F)c2)cc1)N1CCCCC1	3%	0%	-12%	23µM*
Cc1cc(C)c(NC(=O)Cn2c(=O)n(Cc3ccc(C(=O)NCc4ccc5c(c4)OCO5)cc3)c(=O)c3ccccc32)c(C)c1	17%	-1%	-16%	15µM*
COc1ccc(OC)c(CCNC(=O)c2cc3cccc4c3n2CC(C)S4)c1 (stereo not drawn)	9%	5%	-1%	-29%
Cc1ccc(CSC2=NS(=O)(=O)c3ccccc32)cc1	4%	.	0%	-24%
O=C(NCCS(=O)(=O)N1CCN(c2ccccc2)CC1)C(c1ccccc1)c1ccccc1	-14%	0%	12%	.
CC(/C=N/n1c(-c2ccc(Cl)cc2)n[nH]c1=S)=C\c1ccco1	15%	2.8µM*	-7%	13%
CCc1c(C#N)c(SCCC(=O)Nc2cccc(OC)c2)nc2c1C(=O)CC(C)(C)C2	3%	2%	-7%	?
O=C(/C(C=Nc1cccc(C(F)(F)F)c1)=C(/O)c1ccco1)C(F)(F)F	?	7.9µM*	7%	27%
CCOc1cc(Cl)c(S(=O)(=O)NCCCn2ccnc2)cc1Cl	-3%	0%	-9%	16µM*
CC(C)CCNC(=O)Cn1c(SCc2cccc(F)c2)nc2ccncc21	-2%	.	0%	18%
